dFosB act – activators of delta FosB homodimer, primary screen, biochemical, fluorescence polarization, TAMRA-CDK5 oligo, single point. purified delta FosB; percent of positive-control signal above neutral wells. AID 493131, 2011. 340,000 tested, 0.99% active. Protein FosB (Mus musculus), P13346. activation, % at 25 µM;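 active = mean activation above about 17%, with every replicate also reaching it, limit read from the data, passing the limit was not always enough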
GSIS activator – GLuc luminescence reporter in INS-1E cells, primary screen for activators of glucose-dependent secretion of insulin. AID 743287, 2014. 370,000 tested, 0.61% active. activation, % at 16.6 µM. INS-1E GLuc reporter insulin secretion, 2-3 h;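 active = lowest replicate activation of at least 40%, so every replicate reaches that level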
RAD52 anneal inh – RAD52 DNA annealing inhibitors, primary screen, biochemical, FRET, single point, set 2; DNA repair protein RAD52 homolog (Homo sapiens), P43351; recombinant RAD52 DNA annealing, FRET fluorescence; inhibition, % at 18.7 µM; 360,000 tested, 0.46% active; AID 651710, 2012;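 active = every replicate showing at least 50% inhibition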
DENV2 CPE rescue – inhibitors of DENV2 cytopathic effect, primary screen, cell-based, plate reader, single concentration. 350,000 tested, 1.7% active. AID 651640, 2012. CPE inhibition, % at 9.99 µM. DENV2-infected cells, cytopathic effect rescue; in the data active = CPE inhibition above about 20%, passing the limit was not always enough; tested in BHK-21 cells
RAD54 inh – inhibitors of human RAD54 branch migration, primary screen, biochemical, fluorescence, single point; inhibition, % at 10.4 µM; DNA repair and recombination protein RAD54-like (Homo sapiens), Q92698; AID 602329, 2012; RAD54 Holliday junction branch migration, FAM/BHQ fluorescence; 360,000 tested, 0.14% active;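 active = mean normalized replicate activity at least 40 and at least half of replicates scoring 40 or more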;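 note: inhibitors cause a drop in the FAM fluorescence signal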
Target sequence (Q92698 whole entry, looked up): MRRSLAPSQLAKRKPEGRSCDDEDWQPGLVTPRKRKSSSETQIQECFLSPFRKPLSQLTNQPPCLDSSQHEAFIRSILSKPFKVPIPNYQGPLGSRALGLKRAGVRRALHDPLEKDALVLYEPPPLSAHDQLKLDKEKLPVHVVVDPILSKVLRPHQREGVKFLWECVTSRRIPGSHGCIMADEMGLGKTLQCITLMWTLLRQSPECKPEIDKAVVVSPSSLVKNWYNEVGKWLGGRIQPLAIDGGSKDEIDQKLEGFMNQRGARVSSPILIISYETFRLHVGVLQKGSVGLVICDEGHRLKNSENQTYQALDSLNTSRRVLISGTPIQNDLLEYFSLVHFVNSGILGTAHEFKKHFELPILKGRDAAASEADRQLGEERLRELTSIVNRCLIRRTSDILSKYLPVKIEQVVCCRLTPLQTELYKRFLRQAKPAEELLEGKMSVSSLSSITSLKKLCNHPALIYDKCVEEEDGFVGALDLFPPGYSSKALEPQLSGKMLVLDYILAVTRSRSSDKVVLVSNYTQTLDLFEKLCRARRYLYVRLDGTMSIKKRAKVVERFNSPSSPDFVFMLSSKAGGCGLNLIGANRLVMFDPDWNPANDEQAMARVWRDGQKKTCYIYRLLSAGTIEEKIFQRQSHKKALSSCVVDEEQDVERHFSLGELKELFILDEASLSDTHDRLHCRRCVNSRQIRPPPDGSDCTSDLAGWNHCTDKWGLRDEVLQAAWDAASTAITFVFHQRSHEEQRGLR
MLL AF4-AF9 inh – inhibitors of AF4 peptide binding to AF9, primary screen, biochemical, AlphaScreen, biotin-AF4 peptide, FLAG-AF9, single point; Protein AF-9 (Homo sapiens), P42568; inhibition, % at 10 µM; 350,000 tested, 0.47% active;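 active = every replicate reaching a set inhibition limit, whatever the replicate mean, cut at about 25% in these data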
Numbers stand for hits; 0 = inactive; ? = inconclusive; - = not tested or not shown; ! = not active in a repeat. Only some compounds are listed: those with a hit (about 3.1% of all), similar ones and a draw of the others.

SMILES | dFosB act | GSIS activator | RAD52 anneal inh | DENV2 CPE rescue | RAD54 inh | MLL AF4-AF9 inh
CCCCCc1ccc(OCCOCCn2c[n+](C)c3ccccc32)c(CCCCC)c1 | 0 | - | - | - | - | -
C[C@@H]1CN([C@@H](C)CO)C(=O)Cc2cc(NC(=O)Nc3ccc(F)cc3)ccc2O[C@@H]1CN(C)S(=O)(=O)c1ccc(Cl)cc1 | - | 0 | 0 | 0 | 0 | 0
Cc1ccc2nc(Cl)nc(-c3ccccc3)c2c1 | 0 | 51.3 | 0 | 0 | 0 | 0
CC(OC(=O)c1ccc(NC(=O)CC#N)cc1)C(=O)NC(=O)NC1CCCCC1 (stereo not drawn) | 58 | 0 | 0 | 0 | 0 | 0
O=C(/C=C/c1ccc(Cl)cc1Cl)NC(=S)Nc1ccccn1 | 0 | - | - | - | 0 | -
Cc1noc(C)c1S(=O)(=O)Nc1ccc2c(c1)CC(=O)N([C@@H](C)CO)C[C@@H](C)[C@@H](CN(C)C(=O)NC(C)C)O2 | - | 0 | 0 | 0 | 0 | 0
O=C(O)c1ccc(-n2nnnc2SCc2ccccc2Br)cc1 | 0 | 48.1 | 0 | 0 | 0 | 0
CC1(C)Cc2ccccc2C(CSc2ccccc2C(=O)O)=N1 | 0 | 0 | 0 | - | 0 | 0
O=C(N[C@@H]1CC[C@H](CC(=O)N2CCOCC2)O[C@H]1CO)c1ccc2c(c1)OCO2 | - | 0 | 0 | 0 | 0 | 0
O=C(Nc1ccccc1)N1C[C@@H]2N[C@H](C1)C2c1ccc(-c2cccnc2)cc1 (stereo partly drawn) | - | 0 | 0 | 0 | - | 0
OC(CN1CCN(c2cccc(Cl)c2)CC1)c1ccc(F)cc1 (stereo not drawn) | 0 | 0 | 0 | 49 | 0 | 0
CCc1cccc(NC(=O)C2CCN(S(=O)(=O)c3ccc4[nH]c(=O)ccc4c3)CC2)c1 | 0 | 0 | 0 | ? | 0 | 40
CC=Cc1ccc2n(c1=O)C[C@H]1[C@H](CO)[C@@H](C(=O)NC3CCCC3)N(CCC)[C@@H]21 (mixture of isomers) | - | 0 | 92 | 0 | - | 0
Cc1cc(C)c2c(c1)C1(OCCO1)C(=O)N2 | 0 | 0 | 0 | 0 | 0 | 0
C[C@@H]1CN([C@H](C)CO)C(=O)c2cc(C#CCN(C)C)cnc2O[C@@H]1CN(C)S(C)(=O)=O | - | 0 | 0 | 0 | 0 | 0
COc1ccc(-c2cc(NC=O)c3ncc(-c4ccc(OC)c(OC)c4)n3c2)cc1OC | - | - | 0 | 0 | 0 | 0
CC(C)NC(=O)N(C)C[C@H]1OCc2cnnn2CCCC(=O)N([C@@H](C)CO)C[C@@H]1C | - | 0 | 0 | 45.3 | 0 | 0
COc1ccc(NC(=O)N(C)C[C@@H]2Oc3ccc(NS(=O)(=O)c4c(C)noc4C)cc3C(=O)N([C@@H](C)CO)C[C@@H]2C)cc1 | - | 0 | 0 | 27 | 0 | 0
CC(=O)c1c(C)[nH]c(C(=O)NNC(=O)COc2cc(C)cc(C)c2)c1C | 0 | 0 | 0 | 33 | 0 | 0
C[C@H](CO)N1C[C@H](C)[C@@H](CN(C)S(=O)(=O)c2cn(C)cn2)Oc2ccc(NC(=O)NC3CCCCC3)cc2CC1=O | - | 0 | 0 | 0 | 0 | 0
Cc1cc(OCC(=O)N2CCC[C@@H]2C(=O)O)c2c(C)c(C)c(=O)oc2c1 | 0 | 0 | 0 | 0 | 0 | 0
Cc1ccc(S(=O)(=O)N(C)C[C@@H]2Oc3ccc(NC(=O)Nc4ccc(F)cc4)cc3CC(=O)N([C@H](C)CO)C[C@@H]2C)cc1 | - | 0 | 0 | 0 | 0 | 0
C[C@@H]1CN([C@H](C)CO)C(=O)c2cccc(N(C)C)c2O[C@H]1CN(C)S(=O)(=O)c1cccs1 | - | 0 | 0 | 0 | 0 | 0
O=C(Nc1ccc2c(c1)OCO2)c1cc(C2CCCCN2C(=O)OCCF)on1 (stereo not drawn) | - | 0 | 0 | 20 | 0 | 0
Cc1ccc(Nc2nc(NCCO)nc(N3CCCC3)n2)cc1 | 0 | - | 0 | 60 | 0 | 0
SMILES | dFosB act | GSIS activator | RAD52 anneal inh | DENV2 CPE rescue | RAD54 inh | MLL AF4-AF9 inh
CC1=NN(C(N)=S)C(=O)C1N=Nc1ccccc1O (stereo not drawn) | 0 | 0 | 0 | 0 | 0 | 0
Cn1c2ccccc2c(=O)c2cc(C#Cc3ccsc3)ccc21 | 0 | 0 | 0 | 66 | 0 | 0
C[C@@H]1CCCCO[C@H](CN(C)CC2CC2)[C@H](C)CN([C@@H](C)CO)C(=O)c2cc(NC(=O)c3ccncc3)ccc2O1 | - | 0 | 0 | 0 | 0 | 0
CCCN=C1N(CC)C[C@@H]2[C@@H]3C(=O)N(C)C(=O)[C@@H]3[C@](CC)(C(=O)OC)N12 | 0 | 0 | 0 | 28 | 0 | 0
CCCN(C)C[C@@H]1Oc2cc(C#CCC(C)C)ccc2S(=O)(=O)N([C@H](C)CO)C[C@@H]1C | - | 0 | 0 | 34 | 0 | 0
COc1ccc(S(=O)(=O)Nc2ccc3c(c2)CC(=O)N([C@@H](C)CO)C[C@H](C)[C@H](CN(C)S(=O)(=O)c2ccccc2)O3)cc1 | - | 0 | - | 0 | 0 | -
O=C(O)c1ccc(/C=N/n2c(C3CCCCC3)n[nH]c2=S)cc1 | 0 | 63 | 0 | 0 | 0 | 0
COc1ccc(NC(=O)CSc2ncnc3c2sc2ccccc23)c(OC)c1 | 0 | 58 | - | - | - | -
CCOC(=O)N1CCN(CC(=O)Nc2sc(CC)cc2C(=O)c2ccc(OC)cc2)CC1 | 0 | 0 | 0 | 0 | 0 | 27
C[C@H]1CN([C@@H](C)CO)C(=O)c2cc(N(C)C)ccc2O[C@H]1CN(C)Cc1ccccc1 | - | 0 | 0 | ? | 0 | 0
COC(=O)C[C@@H]1CC[C@H]2[C@@H](COC[C@H](O)CN2S(=O)(=O)c2cn(C)cn2)O1 | - | 0 | 0 | 0 | 0 | 0
CC(C)C[C@H]1COCn2nncc2CC[C@H](Cc2ccccc2)C(=O)N1 | - | 0 | 0 | 0 | - | 0
COc1ccccc1CN1CC(C(=O)NCCCc2ccc(F)cc2)CCC1=O (stereo not drawn) | 0 | 0 | 0 | 0 | 0 | 42.2
Cc1cccc(-c2ccc([C@@H]3[C@@H](CO)N4CCCCN(S(=O)(=O)c5cccc(C)c5)C[C@@H]34)cc2)c1 | - | 0 | 0 | 21 | 0 | 0
CCCC(=O)Nc1nnc(/C=C/c2ccc(OC)cc2)s1 | 0 | 0 | 0 | 0 | - | 0
COc1ccc(C(C#N)=C2C=C(Cl)C(=NO)C=C2Cl)cc1 | - | 0 | 0 | 0 | - | 0
COc1ccc2c3c(n(C)c2c1)[C@@H](CO)NCC31CN(CC2CCOCC2)C1 | - | 0 | 75 | 0 | - | 32
COc1ccc(-c2cc(NC=O)c3ncc(-c4ccc(OC)c(OC)c4)n3c2)cc1 | - | 51.6 | 0 | ? | 0 | 0
COCC(=O)Nc1ccc2c(c1)[C@@H]1C[C@H](CC(=O)NCC3CC3)O[C@H](CO)[C@@H]1O2 | - | 0 | 0 | 0 | 0 | 0
Cc1ccc(NC(=O)c2cc(N3C(=O)C=CC3=O)ccc2Cl)cc1C | 0 | 50 | - | - | 0 | -
C[C@H](CO)N1C[C@H](C)[C@H](CN(C)S(=O)(=O)c2ccc(Cl)cc2)Oc2c(NS(=O)(=O)c3ccc(F)cc3)cccc2C1=O | - | 0 | 0 | 0 | 0 | 0

Screening results: PubChem BioAssay, Broad Institute
